tested on: RARg homodimer (NR concentration 270 nM); test: PBM binding z-score (relative to random genomic background probes); higher = stronger binding; sequences stand for … in GC…GCGATTGACAGCGTAGAATGAAGG
How it was run: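 The probes on custom Agilent 4×180K protein-binding microarrays were double-stranded, with 34-nt variable regions bearing direct-repeat seeds, single-nucleotide variants, half-site ablations and random human genomic background sequences. Incubation lasted 1 h with ligand-free nuclear receptor dimers in PBS pH 7.4, 2% milk, 0.02% Triton X-100, 1 mM DTT, 0.2 mg/mL BSA and 0.4 mg/ml salmon testes DNA. Antibodies against each partner (one per run) detected bound dimers, and fluorescence scans were regression-normalized. Binding z-scores take the random background probes as reference.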

Row | Sequence | PBM binding z-score
1 | CCTAGCAGGCCAGGGGCACTCAAGCATTTCGCTT | -0.0557
2 | ATCTCTAGGTAAGGTTCAGTGAAAGATCGATAGA | 1.03
3 | ATAGAAAGGTCGAGGTGAGTATAGAGAAAGGGAA | 4.22
4 | GCATATAGGTAATACAAGGGGAAAGTCCGATTGT | 0.368
5 | CCTACTTGGTCAGGAGGTCACACACCGGATATGA | 4.1
6 | CGTCCAAGGTCCTAGGAGGTCAGTGAAGACAGAT | 2.38
7 | AATACAGGGTCATCGTCGGCCAGAGTACGCACAG | 5.02
8 | CAGCGTAGGTCAGGGCCAGTATAGGAGGAACGTT | 4.22
9 | CAAACTAGGTCACGATAGGTCAAAGTCGAATGAC | 6.71
10 | AGAACGAGGGCACGCTGAGTTCATAGCAGAGTAG | 3.34
11 | ATATGTAGGGTATCGGGTCATTCAGTTTGCGCAT | 1.97
12 | TCATATAGGTAAACGGTGAAAGTCGGTGTGGTAA | -0.128
13 | TCGAGTAGGTTAGGGGCATACAGAATGGCGTCGA | 0.52
14 | TAGCCTAGGTCATTCAGGGGACAGTATAGAAAGC | 4.2
15 | TCAGACAGGTGAAGGTACCTCAGGTACGCAGTCG | 0.332
16 | CCTACTAGGCCATTCAGAGGTCATTGATCATATG | 3.55
17 | ATATGTAGGTTACATCCGGGTCGTTCAGGCTATG | 1.28
18 | TCTTGTAGATCAGAAGGTTAAGAAAGCTGGCCAA | 0.198
19 | TGATATAGGTAAAGGTGAAAGTCGAACGATATGA | 1.43
20 | ACTAGCAGGCCAAGGGTCACTCTAGATTAGTCCG | 3.34
21 | GGAACGAGGCCAAAGTTGATAGCATCTGTCGACG | 0.688
22 | CGAACTAGGTCATTGACAGGAGAGTGAATAGTAA | 4.2
